Experimental findings from PubChem BioAssay (NCATS) are described below.

Assay [1] is described as follows: Cell Viability - LYMP2-001 (AID 921).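 Note: series mostly up to about 92 µM; 0% = DMSO only and full inhibition = tetraoctylammonium bromide control wells; nearly all actives have a fitted effect of over 70% in size.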 Put shortly:
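Cellular ATP loss read by luciferase luminescence after 24 h compound exposure at 37 C in complete medium. LYMP2-001 lymphoblastoid cells, 2500/well; qHTS concentration-response data fitted with Hill equation for AC50.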

Assay [2] can be described thus: MultiTox-Fluor Cytotoxicity Assay - LYMP1-002 - Dead Cells (AID 960).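 Note: cells exposed to compound for 16 h at 37 °C; 0% = DMSO and 100% = tetraoctylammonium bromide; nearly all actives have a fitted effect of over 60% in size.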 Put shortly: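 Concentration-dependent increases in membrane-leaked protease activity are quantified in LYMP1-002 cells after 16 hr treatment; values are normalized against DMSO and tetraoctylammonium bromide (15 uM) controls and AC50 derived by Hill modeling.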
The nature of assay [3]: Cell Viability - LYMP2-005 (AID 967).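 Note: series mostly up to about 92 µM; plate controls were DMSO only for no effect and 92 µM tetraoctylammonium bromide control for full effect.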 Put shortly:
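LYMP2-005 human lymphoblastoid cells (2500/well) were treated with compounds for 24 h at 37 C. Intracellular ATP was then measured by CellTiter-Glo luminescence after 30 min at room temperature. AC50 values came from Hill-equation fits of qHTS concentration-response data.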

Assay [4] in a line: Cell Viability - LYMP2-011 (AID 969).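 Note: cells exposed to compound for 24 hours; 0% = DMSO only and full inhibition = 92 µM tetraoctylammonium bromide; nearly all actives have a fitted effect of over 60% in size.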 Put shortly:
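Cells seeded at 2500 per well rest 5 hr before compound addition, then incubate 24 hr at 37 C. CellTiter-Glo reagent is added for 30 min at room temperature before luminescence detection.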

Assay [5] is described as follows: Cell Viability - LYMP2-013 (AID 970).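 Note: series mostly up to about 92 µM; 0% = DMSO only and full inhibition = tetraoctylammonium bromide control; nearly all actives have a fitted effect of over 55% in size.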 Summed up: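 In complete culture medium, human lymphoblastoid cells were dosed for 24 hr at 37 C, with tetraoctylammonium bromide (6.4pM to 92 uM) as positive control. Viability reflects luciferase-based ATP signal; AC50 derived from concentration-response curves.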
Assay [6] in a line: Cell Viability - LYMP2-017 (AID 972).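 Note: series mostly up to about 92 µM; cells exposed to compound for 24 hours at 37 °C; % is set by controls: 0 for no effect and ±100 for the full control effect; nearly all actives have a fitted effect of over 55% in size.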 Summed up: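 In this qHTS format, lymphoblastoid cells in complete medium receive test compound for a day at 37 C before ATP content is quantified by luciferase luminescence. Reported AC50 figures come from standard Hill-equation curve fitting.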
Assay [7] in a line: Cell Viability - LYMP2-023 (AID 975).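 Note: cellular ATP measured by luciferase luminescence as viability proxy; series mostly up to about 92 µM; cells exposed to compound for 24 hours at 37 °C; plate controls were DMSO only for no effect and 92 µM tetraoctylammonium bromide control for full effect; nearly all actives have a fitted effect of over 55% in size.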 Put shortly: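 In this qHTS, ATP-based luciferase luminescence (CellTiter-Glo) is quantified in human lymphoblastoid cells after 24 hr compound treatment at 37 C; tetraoctylammonium bromide serves as positive control. Concentration-response curves are Hill-fitted to give AC50.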
Assay [8] in a line: Cell Viability - LYMP2-002 (AID 977).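 Note: series mostly up to about 92 µM; plate controls were DMSO only for no effect and 92 µM tetraoctylammonium bromide for full effect.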 Put shortly: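 In this qHTS viability screen, 2500 human lymphoblastoid cells per well receive compound for 24 hr at 37 C, and luciferase-based ATP luminescence gives the viability signal. Tetraoctylammonium bromide serves as positive control.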
The nature of assay [9]: Cell Viability - LYMP2-007 (AID 979).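 Note: cells exposed to compound for 24 h before reading; 0% = DMSO only and the negative end = 92 µM tetraoctylammonium bromide; nearly all actives have a fitted effect of over 60% in size.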 Summed up:
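Measured via luciferase-based ATP quantitation: lymphoblastoid cells, 24 hr compound exposure at 37 C, AC50 from Hill fits.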

Assay [10] is described as follows: Cell Viability - LYMP2-014 (AID 983).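 Note: series mostly up to about 92 µM; plate controls were DMSO only for no effect and 92 µM tetraoctylammonium bromide for full effect; nearly all actives have a fitted effect of over 50% in size.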 Summed up: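 Quantitative HTS in lymphoblastoid cells: 24 hr compound exposure, then CellTiter-Glo ATP luminescence. Positive control was tetraoctylammonium bromide, 6.4pM to 92 uM.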
Assay [11] can be described thus: Cell Viability - LYMP2-016 (AID 984).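 Note: cells exposed to compound for 24 hours at 37 °C; % is set by controls: 0 for no effect and ±100 for the full control effect; nearly all actives have a fitted effect of over 55% in size.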 Put shortly: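 Cytotoxicity was scored by luminescent ATP content (CellTiter-Glo) after 24 h compound exposure at 37 C of a human lymphoblastoid line at 2500 cells/well. Concentration-response data were fitted to the Hill equation for AC50.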
Assay [12] can be described thus: Cell Viability - LYMP2-018 (AID 985).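 Note: plate controls were DMSO only for no effect and tetraoctylammonium bromide at 92 µM for full effect; nearly all actives have a fitted effect of over 50% in size.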 Summed up:
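In this qHTS viability assay, cells are treated for 24 hr and cellular ATP is quantified by luciferase-based luminescence, with tetraoctylammonium bromide as positive control.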

Assay [13] in a line: Cell Viability - LYMP2-020 (AID 986). Put shortly: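 Cells at 2500 per well receive a 24 hr compound exposure at 37 C. Viability is measured as ATP-dependent luciferase luminescence, with AC50 modeled from qHTS concentration-response curves.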
The nature of assay [14]: Cell Viability - LYMP2-022 (AID 987). Summed up:
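In this qHTS cytotoxicity screen, compound titrations were incubated 24 hr at 37 C with human lymphoblastoid cells in complete medium. Luciferase-based ATP luminescence provided the viability signal.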

Assay [15] in a line: Cell Viability - LYMP2-024 (AID 988).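 Note: plate controls were DMSO only for no effect and 92 µM tetraoctylammonium bromide for full effect; nearly all actives have a fitted effect of over 60% in size.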 Put shortly: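 Cells at 2500 per well received compound for 24 hr after a 5 hr settling period. Viability was scored by CellTiter-Glo luminescence, with AC50 from Hill fits.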
Assay [16] addresses Retinoic acid receptor RXR-alpha (Homo sapiens) (UniProt P19793). The assay can be described thus: qHTS assay for small molecule agonists of retinoid X receptor alpha signaling (AID 588544; calls by dose curve;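 note: 0% = DMSO basal wells and 100% = reference agonist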).
Assay [17] in a line: qHTS assay for small molecule antagonists of retinoid X receptor alpha signaling (AID 588546; active = well fitted inhibition curve with a large enough effect in the signal ratio, with a control signal flat, not every such curve was filed as active; the % refers to the signal ratio;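 note: cells stimulated with 9-cis-retinoic acid as agonist; % is set by controls: 0 for no effect and ±100 for the full control effect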). The conditions noted are these: HEK293T RXRa-UAS-bla, beta-lactamase ratio, antagonist mode; measured here: W530 green channel, cytotoxicity proxy. Summed up:
(§1)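 Beta-lactamase reporter inhibition, read as CCF4 fluorescence ratio (ex 405, em 460/530 nm) after 2 h at RT. HEK293T UAS-bla cells, 2500/well, were stimulated with 9-cis-RA at 500 or 100 nM final alongside test compound for 18 h at 37 C.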

Assay [18] addresses Retinoic acid receptor RXR-alpha (Homo sapiens) (UniProt P19793). Described as above. Conditions: HEK293T RXRa-UAS-bla, beta-lactamase ratio, antagonist mode. Summed up: as §1
Assay [19] can be described thus: qHTS assay for small molecule disruptors of the mitochondrial membrane potential - 1 hr assay (AID 651754; calls by dose curve; note: % is set by controls: 0 for no effect and ±100 for the full control effect; nearly all actives have a fitted effect of over 35% in size). Summed up:
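In this qHTS format, a 1 hr compound treatment of HepG2 cells precedes Mito-MPS staining, and membrane potential is judged from aggregate (red) against monomer (green) fluorescence intensity.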

Assay [20] can be described thus: qHTS assay for environmental chemicals that activate the Aryl hydrocarbon Receptor (AhR) signaling pathway (AID 651777). Note: % of control where 0% means no effect; nearly all actives have a fitted effect of over 15% in size. Conditions: 1A2-DRE human hepatoma cells, luciferase, 24 h; activation: stronger effect = higher value. Summed up:
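Following a 24 hr incubation with test chemicals at 37 C and 5% CO2, 1A2-DRE human hepatoma cells received One-Glo reagent; after 30 min at room temperature, luciferase output reflected CYP1A2 induction via AhR.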
For orientation: qHTS replaces the single test concentration by a dilution series.

Structures are written as SMILES. Several values for one entry are separate records, joined by “and”; a condition that tells them apart may be missing. Identical values can stand only once. Records with an inconclusive call do not appear. Activity calls are given as the source filed them. Unless noted, calls come from the whole dose curve; as a rule, active = well fitted curve in the direction sought with a large enough effect; inconclusive = small, poorly fitted or top-dose-only effect, or another doubt; inactive = no such curve, though single readings can be large; an effect the other way counts as inactive or inconclusive.

Retinoic acid receptor RXR-alpha (Homo sapiens), sequence (P19793 whole entry, looked up): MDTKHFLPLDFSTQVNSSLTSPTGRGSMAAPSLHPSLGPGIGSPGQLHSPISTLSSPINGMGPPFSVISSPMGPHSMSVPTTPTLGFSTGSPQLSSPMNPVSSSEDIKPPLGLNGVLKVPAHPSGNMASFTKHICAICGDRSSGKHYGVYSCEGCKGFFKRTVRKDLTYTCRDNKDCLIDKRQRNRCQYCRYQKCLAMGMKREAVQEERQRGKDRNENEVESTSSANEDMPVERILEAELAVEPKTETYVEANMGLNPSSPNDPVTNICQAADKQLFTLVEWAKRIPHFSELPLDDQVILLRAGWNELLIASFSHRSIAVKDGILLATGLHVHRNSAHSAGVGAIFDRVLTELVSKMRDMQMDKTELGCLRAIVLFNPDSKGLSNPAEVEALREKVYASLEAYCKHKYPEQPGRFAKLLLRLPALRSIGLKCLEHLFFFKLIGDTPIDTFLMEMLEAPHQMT

As for `Brc1ccccc1`, the Potency entry in assay [1], in assay [2], in assay [3], in assay [4], in assay [5] and in [6] was “inactive” each time. The Potency result in [7], in assay [8], in assay [9], in assay [10], in [11] and in assay [12] was “inactive” each time. Besides, the Potency result in assay [13], in [14], in assay [15], in assay [16] and in assay [19] was “inactive” each time. For the same molecule, the max response in assay [17] was -12.3% and -4.99%; in assay [18], -1.11% (inactive) and -6.34% (inactive). Also, in assay [20], the activation was -1.29% (inactive) and 1.99% (inactive).

Take `C=C(C)C(=O)OCC1CO1` (stereo not drawn): the Potency result in [1], in [2], in assay [3], in [4], in [5] and in assay [6] was “inactive” each time. The Potency entry in assay [7], in [8], in assay [9], in assay [10], in assay [11] and in assay [12] was “inactive” each time. For the same molecule, the Potency entry in assay [13], in [14], in assay [15], in assay [16] and in assay [19] was “inactive” in each case. Besides, the figures for the max response in [17] and in assay [18] were -2.75% and 4.24% (inactive), respectively. Moreover, the activation in assay [20] was 0.578% (inactive).

In the case of `CN=C=S`, the Potency entry in assay [1], in assay [2], in assay [4], in assay [5], in [6] and in assay [7] was “inactive” throughout. Further, the Potency result in [8], in [9], in assay [10], in [11], in assay [12] and in assay [13] was “inactive” each time. Besides, the Potency entry in [14], in assay [15], in assay [16] and in assay [19] was “inactive” throughout. Further, the max response in assay [17] was -16.3% and -0.556%; in assay [18] it was 0.0175% (inactive) and -8.56% (inactive). The activation in [20] was 0.215% (inactive) and 0.204% (inactive).

Turning to `OCC1CO1` (stereo not drawn), the Potency result in [1], in assay [2], in [3], in assay [4], in assay [5] and in assay [6] was “inactive” each time. The Potency result in assay [7], in assay [8], in [9], in assay [10], in assay [11] and in [12] was “inactive” each time. Also, the Potency entry in assay [13], in assay [14], in assay [15], in assay [16] and in assay [19] was “inactive” each time. The max response in [17] was 2.41% and -5.17%; in assay [18] it was 13.7% (inactive) and -0.419% (inactive). Besides, the activation in [20] was -0.664% (inactive) and -1.74% (inactive).

`C=C(Cl)Cl`: the Potency entry in assay [1], in [2], in assay [3], in assay [4], in assay [5] and in [6] was “inactive” throughout. Moreover, the Potency result in assay [7], in [8], in [9], in assay [10], in assay [11] and in [12] was “inactive” each time. The Potency result in [13], in [14], in assay [15], in [16] and in assay [19] was “inactive” in each case. Moreover, the max response in assay [17] was -3.44%; in assay [18] it was -1.27% (inactive).

On to `O=C(Cl)/C=C/C(=O)Cl`, for which the Potency result in [1], in assay [2], in [3], in assay [4], in assay [5] and in assay [6] was “inactive” each time. Also, the Potency result in assay [7], in assay [8], in assay [9], in [10], in assay [11] and in [12] was “inactive” in each case. Also, the Potency entry in [13], in assay [14], in assay [15], in [16] and in [19] was “inactive” in each case. The max response in [17] was -3.67%; in assay [18], -3.28% (inactive). The activation in assay [20] is -0.935% (inactive).
